Results from PubChem BioAssay AID463173 (ICCB-Longwood Screening Facility, Harvard Medical School, 2010).
Screen size: about 52,000 compounds; about 4,300 (8.3%) were called active. Cut-off read from the data, not from the text of the source: active = survival mostly below about 52% (no sharp cut-off); inactive = mostly above about 56%. For the sample, actives were picked, then their nearest neighbours and some compounds at random.

The compounds below were run on DeltatarO mutant (assay: S. aureus survival, RN4220 and DeltatarO strains – OD600, teichoic acid synthesis inhibitors, primary screen (AID 463173)). Conditions: S. aureus RN4220 wild type/DeltatarO growth, OD600, 18 h, active compounds read low, screened at 18.75 µg/mL (by protocol).

SMILES | survival
CCOC(=O)c1ccc(N2C(=O)c3n[nH]c(C)c3C2c2ccc(C(C)(C)C)cc2)cc1 (stereo unspecified) | 87% (inactive)
O=C(/C=C/c1ccccc1)N1CCN(Cc2cc(=O)n3nc(-c4ccccc4)sc3n2)CC1 | 90% (inactive)
O=C(CCCn1c(=O)c2sccc2n(Cc2c(F)cccc2Cl)c1=O)NCc1ccccc1 | 138% (inactive)
COc1ccccc1Cn1ccn(CC(=O)Nc2c(C)cc(C)cc2C)c(=O)c1=O | 41% (active)
Cc1cccc(NC(=O)CSc2nc3c([nH]c4ccccc43)c(=O)n2-c2ccc(F)cc2)c1C | 49% (inactive)
CNS(=O)(=O)c1cn(CC(=O)Nc2cccc(C(F)(F)F)c2)cc1S(=O)(=O)NC | 107% (inactive)
Cc1cc(=O)n2nc(N3CCC(C(=O)NCc4ccccc4Cl)CC3)sc2n1 | 87% (inactive)
N#CC1=C(N)SC(N)=C(C#N)C1CCC1CCCCC1 | 2% (active)
OCc1nc2ccccc2n1Cc1ccccc1Cl | 74% (inactive)
COCCCNC(=O)CCC(=O)NNc1nc2ccccc2c2nc(-c3ccccc3)nn12 | 100% (inactive)
COc1ccc(CCNC(=O)CN(c2ccccc2OC)S(=O)(=O)c2ccc(C)cc2)cc1 | 71% (inactive)
CC(C)CN(CCNC(=O)CCN1N=C(c2ccccc2)CCC1=O)CC(C)C | 84% (inactive)
CCN(CC)S(=O)(=O)c1ccc2c(c1)N(CC(=O)N(C)Cc1ccccc1)C(=O)CO2 | 82% (inactive)
O=C(Nc1ccc(F)cc1F)C1CCN(c2ncccn2)CC1 | 58% (inactive)
CC(=O)c1c(C)oc2ccc(NS(=O)(=O)c3ccc(C(C)C)cc3)cc12 | 78% (inactive)
Cc1cc(C)c(NC(=O)Cn2c(=O)oc3cc(S(=O)(=O)N4CCCCCC4)ccc32)c(C)c1 | 83% (inactive)
CCc1ccc(CNC(=O)c2cc(-c3ccc(Br)s3)nc3ccccc23)cc1 | 60% (active)
Cc1ccccc1Cn1c(=O)n(CCCCCC(=O)NCc2ccc3c(c2)OCO3)c(=O)c2sccc21 | 101% (inactive)
COc1cc(OC)c(NC(=O)C2CCCN(c3ncnc4c3nc3n4CCCCC3)C2)cc1Cl (stereo unspecified) | 122% (inactive)
CC1CCN(C(=O)CSc2c3c(nc4cc(Cl)ccc24)CCCC3)CC1 | 5% (active)
Cc1ccc(NS(=O)(=O)c2ccc3nc(-c4ccccc4)[nH]c3c2)cc1Cl | 6% (active)
Cc1ccc(N2CC(c3nc(-c4ccc(Cl)cc4)no3)CC2=O)cc1F (stereo unspecified) | 98% (inactive)
CCOc1ccc(-c2nnc(SCC(=O)NCc3ccccc3)nc2-c2ccc(OCC)c(OC)c2)cc1OC | 80% (inactive)

SMILES | survival
Cc1ccc(-c2csc(NC3OC(=O)c4c#cccc43)n2)cc1 (stereo unspecified) | 94% (inactive)
O=C(COc1ccc(Cl)cc1)Nc1ccc(-c2nc3ccccc3s2)c(O)c1 | 68% (inactive)
O=C(CSc1nnc(Cc2ccccc2)n1Cc1ccco1)NC1CCCC1 | 44% (active)
CC(C)NC(=O)c1ccc(NC(=O)N2CCCCc3ccccc32)cc1 | 70% (inactive)
CN1C(=O)C(Cc2ccccc2)NC1=S (stereo unspecified) | 77% (inactive)
O=C(CN1C=NS(=O)(=O)c2ccccc21)Nc1ccc(F)cc1 | 87% (inactive)
COC(=O)CSc1ccc2nnc(CCNS(=O)(=O)c3ccccc3)n2n1 | 118% (inactive)
CCCSCCCNC(=O)CN1C(=O)COc2ccc(S(=O)(=O)N3CCCCCC3)cc21 | 62% (active)
Cc1nc(SCC(=O)OCN2C(=O)c3ccccc3C2=O)n[nH]1 | 80% (inactive)
Cc1cc(C)cc(Nc2cc(C(=O)NCc3ccccc3)c3ccccc3n2)c1 | 113% (inactive)
Cn1c(SCC(=O)Nc2ccccc2F)nc2c([nH]c3ccccc32)c1=O | 115% (inactive)
O=C(Nc1c(C(=O)Nc2ccc(F)cc2)oc2ccccc12)c1ccccc1F | 40% (active)
CCc1ccccc1NC(=O)N1CCC(CN2CCc3ccccc3C2)CC1 | 76% (inactive)
CCOC(=O)c1ccccc1NC(=O)CSc1nccn1Cc1ccco1 | 75% (inactive)
COC(=O)c1ccc(NC(=O)C2(S(=O)(=O)c3ccc(C)cc3)CC2)cc1 | 134% (inactive)
CCN(CC)c1ccc(CNCCCSc2nnnn2C)cc1 | 88% (inactive)
Cc1ccc(C)c(Cn2c(=O)n(CCCCC(=O)NCc3ccccc3Cl)c(=O)c3ccccc32)c1 | 107% (inactive)
CC(C)OCCCNC(=O)CSc1c2c(nc3ccc(Cl)cc13)CCCC2 | 71% (inactive)
Cc1cccc(CSc2nc3c(c(=O)[nH]2)CCC3)c1 | 69% (inactive)
O=C1CC(c2nc(-c3ccccc3)no2)CN1c1ccccc1 (stereo unspecified) | 25% (active)
COc1ccc(C(=O)Nc2cccc(-c3cn4ccsc4n3)c2)cc1OC | 92% (inactive)
COc1cccc(-c2ccc3c(N)c(C(=O)Nc4ccc(Cl)cc4F)sc3n2)c1 | 59% (inactive)
COc1ccc(-c2cc(C(=O)Nc3ccn(Cc4ccc(C)cc4)n3)no2)cc1OC | 57% (inactive)

SMILES | survival
COc1cc(NC(=O)Cn2ccn(Cc3ccccc3OC)c(=O)c2=O)cc(OC)c1 | 52% (inactive)
Cc1ccc(Cn2c(SCc3ccc(C(=O)N4CCCCC4)cc3)nc3ccncc32)cc1 | 7% (active)
CC(C)(C)OC(=O)N1CCC(c2c(C(=O)NCc3ccccc3)cnn2-c2cccc(F)c2)CC1 | 108% (inactive)
O=C(Nc1ccc(F)cc1F)C1CCN(C(=O)c2cnn(-c3ccccc3)c2-n2cccc2)CC1 | 106% (inactive)
COc1ccc(-n2nc(-c3ccc(C)cc3)c3cnc4cc(F)c(F)cc4c32)cc1 | 88% (inactive)
CCOc1ccc(NC(=O)C(NS(=O)(=O)c2ccc3c(c2)CCN3C(C)=O)C(C)C)cc1 (stereo unspecified) | 124% (inactive)
CCC(C)NC(=O)c1sc2nc3n(c(=O)c2c1C)CCC3 (stereo unspecified) | 93% (inactive)
CCOc1ccccc1CNC(=O)C1CCN(c2nc3ccccc3nc2C(F)(F)F)CC1 | 69% (inactive)
Clc1ccc(CCNc2nc3cc(Cl)c(Cl)cc3n3cnnc23)cc1 | 91% (inactive)
COc1cccc(N2CCN(C(=O)c3cc4c(=O)n(Cc5cccnc5)ccc4nc3C)CC2)c1 | 102% (inactive)
COc1ccc2c(c1)Cc1sc(NC(=O)c3ccccc3C)nc1-2 | 102% (inactive)
CC(=O)Nc1ccc(Nc2ncnc3sc4c(c23)CCCC4)cc1 | 76% (inactive)
Cc1ccc(CNc2nc3c(c(=O)n(C)c(=O)n3C)n2Cc2ccc(Cl)cc2)cc1 | 54% (inactive)
Cc1ccccc1Cn1c2ccccc2c2cnn(CC(=O)NC3CCCCCC3)c(=O)c21 | 87% (inactive)
Cc1cccc(CNC(=O)Cn2ccc3cc(S(=O)(=O)N4CCCCCC4)ccc32)c1 | -5% (active)
CC(=O)N1CCc2cc(S(=O)(=O)NC(CC(C)C)C(=O)Nc3ccc(C(C)C)cc3)ccc21 (stereo unspecified) | 61% (inactive)
CCOc1ccc(CNCCCSc2nnnn2C)cc1OC | 74% (inactive)
Cc1cccc(NC(=O)CSc2nc(-c3ccccc3Cl)nc3c2Cc2c(CO)cnc(C)c2O3)c1C | 117% (inactive)
COc1ccc(-c2noc(CNS(=O)(=O)c3ccc(Br)cc3)n2)cc1OC | 70% (inactive)
O=C(COc1ccc2ccccc2c1)NC1CC(=O)N(c2ccc(F)cc2)C1 (stereo unspecified) | 69% (inactive)
Oc1ccccc1-c1nc(/C=C/c2ccccc2)nn1-c1ccccc1 | 7% (active)
COc1ccc2c(c1)CC(NC(=O)Nc1ccc(Br)c(C)c1)CO2 (stereo unspecified) | 75% (inactive)
COc1ccc(-c2nc3c4cnn(-c5ccccc5F)c4ncn3n2)cc1 | 59% (inactive)

SMILES | survival
COc1ccc(-c2nsc(NC(=O)C(C)Oc3ccc(Cl)c(C)c3)n2)cc1 (stereo unspecified) | 45% (active)
CCN1CCSc2ccc(C(=O)NCc3cccc(Br)c3)cc21 | 46% (active)
Cc1cccc(Cn2nnc3c(=O)[nH]c(C4CCCN(C(=O)c5ccccc5Cl)C4)nc32)c1 (stereo unspecified) | 71% (inactive)
C=CCN=C1SC(C)C(=O)N1S(=O)(=O)c1ccccc1 (stereo unspecified) | 57% (inactive)
Cc1ccc(C(=O)c2oc3ccccc3c2NC(=O)C(C)Oc2ccccc2Cl)cc1 (stereo unspecified) | 40% (active)
Cc1c(C(=O)Nc2ccccc2F)sc2nc3n(c(=O)c12)CCC3 | 87% (inactive)
CCc1cccc(NC(=O)CSc2ncc3c(n2)-c2ccc(Cl)cc2N(Cc2ccccc2)S3(=O)=O)c1 | 92% (inactive)
O=C(COc1ccccc1F)Nc1nnc(S(=O)(=O)N2CCCCCC2)s1 | 51% (active)
Cc1ccc2occ(CC(=O)N(Cc3ccc(C(C)C)cc3)C3CCS(=O)(=O)C3)c2c1 (stereo unspecified) | 66% (inactive)
Cc1ccc2c(=O)cc(C(=O)NCc3ccccc3)oc2c1 | 39% (active)
CC(C)c1ccc(NC(=O)CCn2c(=O)c3cccn3c3ccccc32)cc1 | 57% (inactive)
Cc1ccc(NC(=O)c2oc3ccccc3c2NC(=O)C2CCCCC2)cc1 | 2% (active)
CC(C)OC(=O)CSc1n[nH]c(-c2cccnc2)n1 | 108% (inactive)
Cc1ccc(C)n1-c1nnc(N2CCC(C(=O)Nc3ccccc3Br)CC2)s1 | 91% (inactive)
CCOc1ccccc1NC(=O)c1ccc2c(c1)CCN2S(C)(=O)=O | 75% (inactive)
CCCN1C(=O)C(Cc2nc3ccccc3c(=O)n2CC)c2cc(Br)ccc21 (stereo unspecified) | 34% (active)
Cc1nnnn1CCC(=O)NC(C)c1ccccc1 (stereo unspecified) | 84% (inactive)
Cc1ccc(NC(=O)Cn2nc(C)c3nn(-c4ccc(Cl)cc4)c(C)c3c2=O)cc1C | 75% (inactive)
COc1ccc(CC(=O)Nc2sc3c(c2C(=O)Nc2ccc(C)cc2)CCCCC3)cc1 | 131% (inactive)
Oc1ccc(Nc2ncnc3ccccc23)cc1 | 77% (inactive)
COc1ccc(-c2nc3n(c2NC(C)(C)C)CCN(C(=O)Cc2ccccc2F)C3)cc1 | 88% (inactive)
Cc1ccc(N2CCN(S(=O)(=O)c3nnc(NC(=O)c4ccc(C(C)C)cc4)s3)CC2)cc1 | 42% (active)
